From PubChem
The entries come from a sample that favours hits as a whole.
IMPase Li inh = qHTS Assay for Identifying the Cell-Membrane Permeable IMPase Inhibitors: Potentiation with Lithium. 210,000 tested, 0.35% active. CHO-M1 cells, IP1 TR-FRET (IP-One), carbachol + lithium. Potency, µM (series often up to 59.4 µM), for inactives: at the top dose activity, negative = IMPase inhibition, actives largely listed as inhibitors;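 further: IP1 builds up when IMPase is blocked and the TR-FRET signal falls; potency means the concentration at half of the fitted maximal effect; plate controls were basal vehicle for no effect and high inhibitor control for full effect; nearly all actives have a fitted effect of over 50% in size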
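CHO cells stably expressing M1 receptor (2000/well) were cultured 16–30 h, then exposed to compounds with a small lithium addition for 30 min at 37C. IP1 was measured by TR-FRET competition; AC50 from Hill fits.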
NPSR antag = qHTS Assay for Antagonists of the Neuropeptide S Receptor: cAMP Signal Transduction; Q6W5P4; CHO-NPSR cells, cAMP TR-FRET, antagonist mode; Potency, µM (series often up to 38.3 µM), for inactives: at the highest dose activity change, negative = inhibition, hits mostly inhibitors; 220,000 tested, 1% active; AID 1461, 2008; further: potency means the concentration at half of the fitted maximal effect; on the % scale 0 is the no-effect control and ±100 the full control effect; nearly all actives have a fitted effect of over 50% in size
Tb PFK inh = qHTS Assay to Find Inhibitors of T. brucei phosphofructokinase | 330,000 tested, 0.17% active | Potency, µM (titrated, usually from 57.5 µM), without a hit: top-dose activity, negative = inhibition, actives largely listed as inhibitors | T. brucei PFK, ADP-Glo luminescence | ATP-dependent 6-phosphofructokinase (Trypanosoma brucei brucei), O15648;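 further: potency means the concentration at half of the fitted maximal effect; 0% = uninhibited 1x PFK enzyme wells and -100% = no-enzyme wells; nearly all actives have a fitted effect of over 60% in size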
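Compounds were pin-transferred as a titration series up to 57 uM into substrate buffer (0.5 mM F6P, 0.1 mM ATP, pH 8.0), then 1.25 nM PFK was added and reactions ran 45 min before ADP-Glo detection.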
MBNL1 CUG block = qHTS Assay for Inhibitors of MBNL1-poly(CUG) RNA binding | AID 2675, 2010 | Muscleblind-like protein 1 (Homo sapiens), Q9NR56 | Potency, µM (top dose mostly 57.5 µM), for inactives: at the top dose activity change, negative = inhibition, usual class: inhibitors | TR-FRET MBNL1-His/biotin-(CUG)12 binding, 665/545 ratio | 280,000 tested, 0.036% active; active means well fitted inhibition curve with a large enough effect in the signal ratio, with a control signal flat, not every such curve was filed as active; inconclusive means small, poorly fitted or top-dose-only effect, or effect the other way, or a change in a side signal; inactive means no such curve, though single readings can be large or run the other way; the % refers to the signal ratio; further: potency means the concentration at half of the fitted maximal effect; on the % scale 0 is the no-effect control and ±100 the full control effect
Target sequence (Q9NR56 whole entry, looked up): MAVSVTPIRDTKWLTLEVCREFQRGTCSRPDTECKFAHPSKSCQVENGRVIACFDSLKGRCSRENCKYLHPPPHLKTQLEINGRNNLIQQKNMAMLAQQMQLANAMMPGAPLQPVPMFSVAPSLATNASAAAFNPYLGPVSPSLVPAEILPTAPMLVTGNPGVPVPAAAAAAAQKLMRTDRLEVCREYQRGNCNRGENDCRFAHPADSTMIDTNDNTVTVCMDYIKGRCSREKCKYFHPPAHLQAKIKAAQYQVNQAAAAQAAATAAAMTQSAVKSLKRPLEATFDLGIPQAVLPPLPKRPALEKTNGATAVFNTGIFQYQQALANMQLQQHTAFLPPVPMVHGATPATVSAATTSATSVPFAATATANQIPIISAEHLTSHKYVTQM
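Inhibition of protein-RNA binding appears as loss of TR-FRET between terbium anti-His antibody on MBNL1-His and streptavidin-XL665 on biotin-(CUG)12. Activity is normalized to buffer-only and uninhibited-complex controls.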
RGS12 GoLoco inh-1 = qHTS Assay for Inhibitors of RGS12 GoLoco Motif Activity (Red Fluorophore); Guanine nucleotide-binding protein G(i) subunit alpha-1 (Homo sapiens), P63096; Gai1:RGS12 GoLoco peptide FP, rhodamine, 10 min; Potency, µM (titrated, usually from 61.6 µM), without a hit: at the highest dose activity, negative = inhibition, actives largely listed as inhibitors; 230,000 tested, 0.44% active; AID 880, 2007; active means well fitted inhibition curve with a large enough effect, not every such curve was filed as active; inactive means no such curve, though single readings can be large or run the other way; further: potency means the concentration at half of the fitted maximal effect; on the % scale 0 is the no-effect control and ±100 the full control effect; nearly all actives have a fitted effect of over 30% in size
Target sequence (P63096 whole entry, looked up): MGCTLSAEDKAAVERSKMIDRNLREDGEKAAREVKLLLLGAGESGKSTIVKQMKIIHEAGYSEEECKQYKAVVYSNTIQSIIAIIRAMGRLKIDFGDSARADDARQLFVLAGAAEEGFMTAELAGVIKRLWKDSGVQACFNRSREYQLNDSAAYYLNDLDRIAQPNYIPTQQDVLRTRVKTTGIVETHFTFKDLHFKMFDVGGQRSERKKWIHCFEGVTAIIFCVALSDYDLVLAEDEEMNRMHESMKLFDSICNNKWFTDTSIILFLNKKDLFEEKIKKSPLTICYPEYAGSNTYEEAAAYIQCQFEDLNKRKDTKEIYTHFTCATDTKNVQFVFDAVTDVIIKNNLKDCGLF
RGS12 GoLoco inh-2 = Confirmation qHTS Assay for Inhibitors of RGS12 GoLoco Motif Activity (Red Fluorophore); Potency, µM (titrated, usually from 57.1 µM), without a hit: top-dose activity, negative = inhibition, most hits filed as inhibitors; shares compounds with RGS12 GoLoco inh-1; 110 tested, 50% active; Gai1/rhodamine-RGS12 GoLoco peptide fluorescence polarization
MBNL1 TRFRET = qHTS Assay for Inhibitors of MBNL1-poly(CUG) RNA binding: Initial hit validation from the primary screen; shares compounds with MBNL1 CUG block; TR-FRET MBNL1-His / biotin-(CUG)12 binding, 60 min; 140 tested, 50% active; Potency, µM (highest dose often 57.6 µM), inactives show at the highest dose activity change, negative = inhibition, hits mostly inhibitors; AID 493199, 2011
MBNL1 AlphaScrn = qHTS Assay for Inhibitors of MBNL1-poly(CUG) RNA binding: Initial hit validation in AlphaScreen assay for MBNL1-(CUG)12 binding. 140 tested, 30% active. shares compounds with MBNL1 CUG block. Potency, µM (top dose mostly 57.7 µM), without a hit: top-dose activity, negative = inhibition, hits mostly inhibitors. AlphaScreen MBNL1-His / biotin-(CUG)12 binding. AID 493205, 2011
Menin-MLL HTRF = qHTS Assay for Inhibitors of MBNL1-poly(CUG) RNA binding: Counterscreen HTRF assay | shares compounds with MBNL1 CUG block | His-Menin/biotin-MLL peptide TR-FRET counterscreen | Potency, µM (top dose mostly 57.6 µM), inactives show at the highest dose activity, negative = inhibition, most hits filed as inhibitors | 120 tested, 20% active
* = called active by the depositor; ? = inconclusive; nt = no result given; [ ] = remark or other dose. Unless noted, the call rests on the fitted dose curve; in most records, active means well fitted curve in the direction sought with a large enough effect; inconclusive means small, poorly fitted or top-dose-only effect, or another doubt; inactive means no such curve, though single readings can be large; an effect the other way counts as inactive or inconclusive.

SMILES	IMPase Li inh	NPSR antag	Tb PFK inh	MBNL1 CUG block	RGS12 GoLoco inh-1	RGS12 GoLoco inh-2	others
Cc1cccc(N2CC(C(=O)NC3CCCCCC3)CC2=O)c1C (stereo not drawn)	nt	nt	2.4%	nt	nt	nt
COc1ccc(NC(=S)NC(=O)/C=C/c2ccco2)cc1	9.9%	-29.9%	-8.7%	?	149.1%	nt
Cn1nccc1NC(=O)Nc1cccc(Cl)c1	nt	2.2%	-16.7%	31.6µM*	7.5%	nt	MBNL1 TRFRET=?;MBNL1 AlphaScrn=?;Menin-MLL HTRF=32.6µM*
O=C(c1cccc([N+](=O)[O-])c1)N1CCN(S(=O)(=O)N2CCCCC2)CC1	nt	nt	-5.9%	?	nt	nt
CCOC(=O)c1ccc(NC(=O)C2C3CCCCC32)cc1 (stereo not drawn)	nt	nt	-12.1%	-5.2%	nt	nt
CCCCCCCCCCCCCCCC[n+]1ccc(C(N)=O)cc1	9.3%	-44.7%	6.1%	nt	3.16µM*	?
CC1(C)[C@@H]2CC[C@]1(CC(=O)O)[C@H](Cl)C2	2.0%	nt	nt	nt	7.4%[14.2 µM]	nt
COc1cccc(C(=O)N/N=C/c2ccc(Oc3ccc([N+](=O)[O-])cn3)c(OC)c2)c1	5.2%	9.0%	2.7%	?	-51.3%	17.8µM*
O=C(N[C@H]1C/C=C\C[C@H](CC(=O)N(CCO)Cc2ccccc2)C(=O)NC[C@H](c2ccccc2)OC1=O)OCC1c2ccccc2-c2ccccc21	nt	nt	-0.2%	nt	nt	nt
O.O.O.O.O.O.O.O=S(=O)([O-])[O-].[Co+2]	-16.5%	nt	nt	nt	2.7%	nt	MBNL1 TRFRET=3.26µM*;MBNL1 AlphaScrn=2.59µM*;Menin-MLL HTRF=?
O=C(COC(=O)c1cccc(S(=O)(=O)N2CCCC2)c1)Nc1ccccc1C(F)(F)F	nt	nt	-5.9%	nt	nt	nt
O=C(O)CN(CCc1ccccc1)S(=O)(=O)c1ccccc1	nt	nt	0.3%	-3.1%	nt	nt
Cc1cc(/C=C2\SC(=S)NC2=O)c(C)n1-c1ccc(O)cc1	nt	?	-13.1%	15.0%	35.3%	nt
O=C(O)c1ccc(COc2ccc(/C=N/NC(=O)c3cccs3)cc2)cc1	5.7%[38.3 µM]	-13.3%[46.1 µM]	2.8%	7.6%	10µM*	?
O=C(CCCCCn1c(=S)[nH]c2ccc(N3CCOCC3)cc2c1=O)NCc1ccc2c(c1)OCO2	?	-58.6%	-3.9%	0.0%	1.9%	nt
CCOC(=O)c1ccc(NC(=O)CSc2nccn2C)cc1	18.7%[38.3 µM]	-10.1%[46.1 µM]	3.4%	0.0%	9.8%	36.0%
CCCCCCCCCCCCCCCC[n+]1cccc2ccccc21	30.5%	?	-3.1%	8.7%	2.24µM*	4.47µM*
Cc1ccc(N2CC(C(=O)Nc3ccccc3C(=O)NC3CCCCC3)CC2=O)cc1 (stereo not drawn)	10.2%	28.7%[46.1 µM]	-1.9%	20.6%	6.6%	nt
COCCNC(=O)CCc1nnc(Cc2ccc(-c3ccccc3)cc2)o1	-0.2%	-6.5%	1.1%	-1.2%	12.9%	nt
Cc1ccccc1OCc1nnc(SCC(=O)Nc2ccc3c(c2)oc2ccccc23)n1C	10.3%[38.3 µM]	?	-2.3%	4.5%	7.7%	11.2%
COCCNC(=O)CCC1CCN(Cc2ccc(-c3ccccc3)cc2)CC1	nt	nt	3.3%	15.8µM*	nt	nt	MBNL1 TRFRET=6.51µM*;MBNL1 AlphaScrn=4.5%;Menin-MLL HTRF=8.19µM*
Cc1ccc(C)c(N(CC(=O)Nc2ccc(-c3nc4ccc(C)cc4s3)cc2)S(C)(=O)=O)c1	-16.3%	-40.0%	0.7%	nt	17.2%	nt
Cc1[nH]c2ccccc2c1C(=O)CNc1nccs1	-14.4%	21.2%[46.1 µM]	1.8%	-22.4%	-61.2%	6.31µM*
Cn1nc(-c2ccc(Cl)cc2)nc2c(=O)n(C)c(=O)nc1-2	11.7%[38.3 µM]	1µM*	-6.4%	?	-8.3%	nt	MBNL1 TRFRET=0.651µM*;MBNL1 AlphaScrn=0.259µM*;Menin-MLL HTRF=56.4%
CCc1nnc(NC(=O)CSc2nc3cc4c(cc3cc2CC)OCCO4)s1	-20.5%[38.3 µM]	?	-8.0%	25.1%	6.4%	nt
SMILES	IMPase Li inh	NPSR antag	Tb PFK inh	MBNL1 CUG block	RGS12 GoLoco inh-1	RGS12 GoLoco inh-2	others
Nc1ccc2c(c1)C(=O)C(=O)c1ccccc1-2	133.8%[38.3 µM]	10µM*	-19.7%	?	-64.1%	nt	MBNL1 TRFRET=?;MBNL1 AlphaScrn=6.51µM*;Menin-MLL HTRF=86.9%
Cc1ccccc1NC(=S)N1CCN(c2ccccc2)CC1	nt	nt	-4.4%	1.8%	nt	nt
CC(=O)Nc1ccc(NC(=O)c2cc(-c3cc(C)c(C)cc3O)n[nH]2)cc1	nt	nt	-5.8%	10µM*	nt	nt	MBNL1 TRFRET=?;MBNL1 AlphaScrn=41.1µM*;Menin-MLL HTRF=-2.0%
COc1ncccc1C(=O)N1CCC(n2nccc2NC(=O)CC(C)C)CC1	nt	nt	-4.7%	2.7%	nt	nt
COc1ccc(CCNC(=O)C2CC(=O)N(c3ccc(F)cc3)C2)cc1OC (stereo not drawn)	-0.5%[38.3 µM]	-6.7%[46.1 µM]	-3.2%	0.794µM*	-7.0%	nt	MBNL1 TRFRET=-8.7%;MBNL1 AlphaScrn=-8.1%;Menin-MLL HTRF=-0.2%
Cc1ccc(S(=O)(=O)Oc2ccccc2/C=N/N=C(N)N)cc1	11.9%	-25.0%	-6.9%	17.8µM*	9.6%	nt	MBNL1 TRFRET=16.3µM*;MBNL1 AlphaScrn=-27.4%;Menin-MLL HTRF=?
